# Measurements as given in PMC7862700, “An all-to-all approach to the identification of sequence-specific readers for epigenetic DNA modifications on cytosine”.
# Experiments:
# Assay in all cases: DAPPL (digital affinity profiling via proximity ligation, sequencing); 10 mM Tris-HCl pH 7.5, 50 mM NaCl, 1 mM DTT, 4% glycerol, room temperature, 30 min; GST-TFs on glutathione beads, 16-mer random dsDNA library, 0.1% formaldehyde crosslink after washing; high values mean tight binding
# Settings in all cases: protein: recombinant; tags: N-terminal GST; dsDNA, one strand shown
# [1] = molecular target: T1, FLI1 (Homo sapiens, UniProt Q01543 1-452)
# T1 sequence: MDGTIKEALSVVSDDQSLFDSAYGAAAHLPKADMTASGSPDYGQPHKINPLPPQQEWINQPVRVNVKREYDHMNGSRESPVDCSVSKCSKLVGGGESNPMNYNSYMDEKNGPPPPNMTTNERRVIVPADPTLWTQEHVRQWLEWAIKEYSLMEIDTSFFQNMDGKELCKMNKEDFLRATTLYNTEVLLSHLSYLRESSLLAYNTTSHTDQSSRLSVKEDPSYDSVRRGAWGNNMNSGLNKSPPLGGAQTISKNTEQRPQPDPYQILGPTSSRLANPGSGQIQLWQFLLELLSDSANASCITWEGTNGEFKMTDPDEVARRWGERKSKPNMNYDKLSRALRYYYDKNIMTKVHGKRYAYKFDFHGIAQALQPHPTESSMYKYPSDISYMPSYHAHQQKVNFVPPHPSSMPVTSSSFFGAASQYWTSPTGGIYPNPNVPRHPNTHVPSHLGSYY
# Outline: (§1)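 Pools were built from human transcription factors expressed in yeast as GST fusions, captured on glutathione beads and DNA-barcoded, along with a tag-only sample. Incubation with 200 nmole of a 16-mer random double-stranded DNA library lasted 30 min at room temperature in Tris/NaCl/DTT/glycerol buffer, and was followed by washing, 0.1% formaldehyde crosslinking, proximity ligation, PCR amplification and Illumina NextSeq500 sequencing. Binding signal is the quotient of each hexamer's read frequency for a factor and its frequency for the tag-only sample.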
# [2] = molecular target: T2, ELK1 (Homo sapiens, UniProt P19419 1-428)
# T2 sequence: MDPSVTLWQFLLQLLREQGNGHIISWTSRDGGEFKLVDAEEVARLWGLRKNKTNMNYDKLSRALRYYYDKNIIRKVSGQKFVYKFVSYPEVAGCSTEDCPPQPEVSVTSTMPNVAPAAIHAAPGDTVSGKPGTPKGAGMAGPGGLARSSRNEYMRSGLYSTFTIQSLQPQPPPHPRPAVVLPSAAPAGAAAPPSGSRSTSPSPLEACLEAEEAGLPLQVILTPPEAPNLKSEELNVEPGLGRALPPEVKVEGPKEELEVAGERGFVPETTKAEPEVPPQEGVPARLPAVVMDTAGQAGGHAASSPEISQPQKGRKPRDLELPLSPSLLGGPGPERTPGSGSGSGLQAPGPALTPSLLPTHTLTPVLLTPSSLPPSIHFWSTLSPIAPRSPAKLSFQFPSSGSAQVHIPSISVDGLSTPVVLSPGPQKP
# Outline: as §1
# [3] = molecular target: T3, GABPA (Homo sapiens, UniProt Q06546 1-454)
# T3 sequence: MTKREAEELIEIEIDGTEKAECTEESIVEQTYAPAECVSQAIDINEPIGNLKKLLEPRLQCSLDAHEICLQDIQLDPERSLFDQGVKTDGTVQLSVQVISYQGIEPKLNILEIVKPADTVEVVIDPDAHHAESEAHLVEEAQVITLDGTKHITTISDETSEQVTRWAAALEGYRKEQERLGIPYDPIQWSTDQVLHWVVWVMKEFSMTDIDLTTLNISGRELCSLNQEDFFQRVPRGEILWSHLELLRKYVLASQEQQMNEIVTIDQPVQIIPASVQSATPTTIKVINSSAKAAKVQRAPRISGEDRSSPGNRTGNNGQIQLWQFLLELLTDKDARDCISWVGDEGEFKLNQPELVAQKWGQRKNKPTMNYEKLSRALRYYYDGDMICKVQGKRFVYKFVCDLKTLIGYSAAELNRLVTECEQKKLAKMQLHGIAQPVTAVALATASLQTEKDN
# Outline: as §1
# [4] = molecular target: T4, ERG (Homo sapiens, UniProt P11308 1-479)
# T4 sequence: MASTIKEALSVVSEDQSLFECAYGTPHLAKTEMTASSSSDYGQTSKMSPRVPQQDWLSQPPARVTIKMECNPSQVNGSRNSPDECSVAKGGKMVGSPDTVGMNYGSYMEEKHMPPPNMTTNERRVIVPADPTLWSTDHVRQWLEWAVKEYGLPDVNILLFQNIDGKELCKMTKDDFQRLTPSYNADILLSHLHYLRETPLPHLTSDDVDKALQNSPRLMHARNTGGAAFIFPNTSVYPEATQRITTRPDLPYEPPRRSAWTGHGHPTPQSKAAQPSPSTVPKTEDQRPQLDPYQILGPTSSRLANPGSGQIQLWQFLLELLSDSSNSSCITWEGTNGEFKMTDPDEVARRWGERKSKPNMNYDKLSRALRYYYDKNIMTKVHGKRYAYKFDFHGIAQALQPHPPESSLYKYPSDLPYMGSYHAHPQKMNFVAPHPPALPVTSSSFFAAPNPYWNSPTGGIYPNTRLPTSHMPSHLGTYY
# Outline: as §1
# [5] = molecular target: ELF1 (Homo sapiens, UniProt P32519 1-619)
# Outline: as §1
# [6] = molecular target: T5, EHF (Homo sapiens, UniProt Q9NZC4 1-300)
# T5 sequence: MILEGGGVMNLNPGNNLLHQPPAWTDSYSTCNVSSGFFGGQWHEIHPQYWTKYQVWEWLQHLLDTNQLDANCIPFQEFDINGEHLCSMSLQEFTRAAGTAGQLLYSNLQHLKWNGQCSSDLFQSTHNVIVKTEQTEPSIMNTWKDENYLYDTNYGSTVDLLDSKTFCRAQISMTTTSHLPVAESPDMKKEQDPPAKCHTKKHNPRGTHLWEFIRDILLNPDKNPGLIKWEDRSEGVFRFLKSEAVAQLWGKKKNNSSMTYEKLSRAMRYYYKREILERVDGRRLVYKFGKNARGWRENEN
# Outline: as §1
# [7] = molecular target: SPI1 (Homo sapiens, UniProt P17947 1-270)
# Outline: as §1
# [8] = molecular target: SPIB (Homo sapiens, UniProt Q01892 1-262)
# Outline: as §1
# [9] = molecular target: T6, ELK3 (Homo sapiens, UniProt P41970 1-407)
# T6 sequence: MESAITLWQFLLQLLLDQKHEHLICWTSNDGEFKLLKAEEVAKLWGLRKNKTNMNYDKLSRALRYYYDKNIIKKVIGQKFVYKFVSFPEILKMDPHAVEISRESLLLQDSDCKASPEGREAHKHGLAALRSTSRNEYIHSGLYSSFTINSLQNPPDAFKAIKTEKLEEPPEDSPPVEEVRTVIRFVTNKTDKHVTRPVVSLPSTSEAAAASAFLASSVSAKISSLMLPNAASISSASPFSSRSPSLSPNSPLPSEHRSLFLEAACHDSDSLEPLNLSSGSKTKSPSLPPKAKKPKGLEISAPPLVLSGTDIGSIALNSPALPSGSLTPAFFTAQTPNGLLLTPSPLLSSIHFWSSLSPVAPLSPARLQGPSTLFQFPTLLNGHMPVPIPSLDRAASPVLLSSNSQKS
# Outline: as §1
# [10] = molecular target: T7, FEV (Homo sapiens, UniProt Q99581 1-238)
# T7 sequence: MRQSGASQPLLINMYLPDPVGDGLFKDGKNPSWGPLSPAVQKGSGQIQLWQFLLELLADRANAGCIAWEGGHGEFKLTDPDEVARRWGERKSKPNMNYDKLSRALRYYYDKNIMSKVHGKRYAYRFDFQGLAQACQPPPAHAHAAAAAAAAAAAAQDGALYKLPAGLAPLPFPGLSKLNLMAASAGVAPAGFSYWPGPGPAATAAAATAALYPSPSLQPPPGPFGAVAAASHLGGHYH
# Outline: as §1
# [11] = molecular target: ETV5 (Homo sapiens, UniProt P41161 1-510)
# Outline: as §1
# [12] = molecular target: T8, SPIC (Homo sapiens, UniProt Q8N5J4 1-248)
# T8 sequence: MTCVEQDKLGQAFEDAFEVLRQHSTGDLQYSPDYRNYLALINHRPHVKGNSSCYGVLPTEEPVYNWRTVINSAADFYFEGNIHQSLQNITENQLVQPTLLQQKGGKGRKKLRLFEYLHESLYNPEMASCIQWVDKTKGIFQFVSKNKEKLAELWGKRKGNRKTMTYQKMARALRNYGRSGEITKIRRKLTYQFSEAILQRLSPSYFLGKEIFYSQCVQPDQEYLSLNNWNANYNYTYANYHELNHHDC
# Outline: as §1
# [13] = molecular target: ELF4 (Homo sapiens, UniProt Q99607 1-663)
# Outline: as §1
# [14] = molecular target: T9, ELK4 (Homo sapiens, UniProt P28324-2 1-405)
# T9 sequence: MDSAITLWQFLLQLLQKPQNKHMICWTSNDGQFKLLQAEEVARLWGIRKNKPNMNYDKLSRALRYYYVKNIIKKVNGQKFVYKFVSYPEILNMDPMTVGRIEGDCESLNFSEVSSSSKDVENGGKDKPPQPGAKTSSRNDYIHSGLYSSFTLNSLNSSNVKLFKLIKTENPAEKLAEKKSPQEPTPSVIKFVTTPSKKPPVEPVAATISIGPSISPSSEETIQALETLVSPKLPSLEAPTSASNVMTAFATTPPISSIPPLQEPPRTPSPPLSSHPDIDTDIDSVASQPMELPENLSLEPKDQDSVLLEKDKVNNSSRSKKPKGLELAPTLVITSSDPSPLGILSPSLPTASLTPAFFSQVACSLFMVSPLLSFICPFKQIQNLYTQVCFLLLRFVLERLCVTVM
# Outline: as §1
# [15] = molecular target: T10, ETV2 (Homo sapiens, UniProt O00321 1-342)
# T10 sequence: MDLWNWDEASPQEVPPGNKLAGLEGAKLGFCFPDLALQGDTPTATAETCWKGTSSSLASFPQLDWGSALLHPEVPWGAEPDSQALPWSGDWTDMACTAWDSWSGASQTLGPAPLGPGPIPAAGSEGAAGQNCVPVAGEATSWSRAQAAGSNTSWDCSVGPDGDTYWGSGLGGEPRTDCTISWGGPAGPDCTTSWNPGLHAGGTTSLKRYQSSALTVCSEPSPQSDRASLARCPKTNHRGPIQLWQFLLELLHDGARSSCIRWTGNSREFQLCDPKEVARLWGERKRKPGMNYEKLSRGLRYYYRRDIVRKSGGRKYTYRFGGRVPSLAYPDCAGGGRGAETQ
# Outline: as §1
# [16] = molecular target: T11, ELF3 (Homo sapiens, UniProt P78545 1-371)
# T11 sequence: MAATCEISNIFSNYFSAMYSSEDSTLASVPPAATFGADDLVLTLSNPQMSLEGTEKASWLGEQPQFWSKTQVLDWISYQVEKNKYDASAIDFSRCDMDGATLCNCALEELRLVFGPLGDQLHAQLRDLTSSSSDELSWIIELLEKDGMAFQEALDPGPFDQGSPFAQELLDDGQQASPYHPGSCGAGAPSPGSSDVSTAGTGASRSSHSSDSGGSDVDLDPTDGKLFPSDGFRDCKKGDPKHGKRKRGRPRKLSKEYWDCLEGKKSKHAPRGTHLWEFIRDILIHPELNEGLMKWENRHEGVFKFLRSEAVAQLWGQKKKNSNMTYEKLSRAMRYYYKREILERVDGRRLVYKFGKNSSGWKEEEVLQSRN
# Outline: as §1
# [17] = molecular target: ETV1 (Homo sapiens, UniProt P50549 1-477)
# Outline: as §1
# Sequence of ELF1 (P32519 whole entry): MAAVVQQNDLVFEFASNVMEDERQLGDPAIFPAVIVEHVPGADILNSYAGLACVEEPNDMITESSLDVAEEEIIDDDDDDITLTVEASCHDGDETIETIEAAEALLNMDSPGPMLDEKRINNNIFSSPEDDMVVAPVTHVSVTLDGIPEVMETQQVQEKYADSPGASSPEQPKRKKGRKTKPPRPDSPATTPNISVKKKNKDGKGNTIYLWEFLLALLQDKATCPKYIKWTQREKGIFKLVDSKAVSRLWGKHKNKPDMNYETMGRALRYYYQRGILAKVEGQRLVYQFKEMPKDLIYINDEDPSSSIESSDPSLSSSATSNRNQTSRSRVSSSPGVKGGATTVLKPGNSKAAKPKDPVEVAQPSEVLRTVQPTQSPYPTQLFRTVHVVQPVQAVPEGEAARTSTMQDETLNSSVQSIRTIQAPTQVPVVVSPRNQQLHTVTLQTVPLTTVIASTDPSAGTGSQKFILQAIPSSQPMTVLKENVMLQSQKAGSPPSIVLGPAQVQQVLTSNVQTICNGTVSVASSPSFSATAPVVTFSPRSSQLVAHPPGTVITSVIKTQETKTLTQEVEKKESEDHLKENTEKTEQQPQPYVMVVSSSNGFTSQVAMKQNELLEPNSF
# Sequence of ETV5 (P41161 whole entry): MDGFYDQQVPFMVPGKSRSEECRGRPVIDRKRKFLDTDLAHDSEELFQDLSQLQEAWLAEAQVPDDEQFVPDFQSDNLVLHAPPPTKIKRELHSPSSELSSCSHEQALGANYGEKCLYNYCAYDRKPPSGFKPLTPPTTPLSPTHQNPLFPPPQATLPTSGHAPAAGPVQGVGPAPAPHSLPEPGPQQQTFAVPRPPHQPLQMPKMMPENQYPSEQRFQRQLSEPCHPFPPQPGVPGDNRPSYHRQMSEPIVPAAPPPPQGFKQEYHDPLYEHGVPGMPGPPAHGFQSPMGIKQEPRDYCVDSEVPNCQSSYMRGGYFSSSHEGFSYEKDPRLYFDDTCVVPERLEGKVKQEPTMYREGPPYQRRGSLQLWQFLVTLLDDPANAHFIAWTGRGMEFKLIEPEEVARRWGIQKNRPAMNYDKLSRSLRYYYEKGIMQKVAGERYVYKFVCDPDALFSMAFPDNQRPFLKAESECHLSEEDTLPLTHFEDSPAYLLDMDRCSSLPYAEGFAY
# Sequence of ELF4 (Q99607 whole entry): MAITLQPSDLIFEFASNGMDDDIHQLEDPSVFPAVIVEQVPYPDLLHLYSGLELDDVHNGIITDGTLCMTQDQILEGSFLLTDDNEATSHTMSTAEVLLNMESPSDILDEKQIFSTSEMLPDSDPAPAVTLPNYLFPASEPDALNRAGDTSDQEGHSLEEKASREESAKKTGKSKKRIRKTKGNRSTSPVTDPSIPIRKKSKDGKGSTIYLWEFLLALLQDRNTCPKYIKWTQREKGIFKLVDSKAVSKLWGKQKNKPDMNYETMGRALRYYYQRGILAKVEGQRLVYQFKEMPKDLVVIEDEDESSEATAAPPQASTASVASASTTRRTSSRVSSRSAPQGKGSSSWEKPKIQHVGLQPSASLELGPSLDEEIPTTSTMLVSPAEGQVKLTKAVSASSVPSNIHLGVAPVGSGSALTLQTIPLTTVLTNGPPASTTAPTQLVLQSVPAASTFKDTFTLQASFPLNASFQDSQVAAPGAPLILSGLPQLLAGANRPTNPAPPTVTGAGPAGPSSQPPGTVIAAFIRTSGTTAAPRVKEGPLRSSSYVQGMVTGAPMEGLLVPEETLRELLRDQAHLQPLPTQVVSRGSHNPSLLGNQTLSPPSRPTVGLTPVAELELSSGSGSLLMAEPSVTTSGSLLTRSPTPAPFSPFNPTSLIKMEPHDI
# Sequence of SPIB (Q01892 whole entry): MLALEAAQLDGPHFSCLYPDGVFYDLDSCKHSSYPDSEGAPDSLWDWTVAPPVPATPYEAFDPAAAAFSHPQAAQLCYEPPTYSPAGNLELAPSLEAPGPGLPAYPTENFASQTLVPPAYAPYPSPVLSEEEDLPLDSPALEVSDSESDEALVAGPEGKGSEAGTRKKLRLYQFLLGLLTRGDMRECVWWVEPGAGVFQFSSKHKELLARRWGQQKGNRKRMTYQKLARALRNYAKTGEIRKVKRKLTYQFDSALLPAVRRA
# Sequence of ETV1 (P50549 whole entry): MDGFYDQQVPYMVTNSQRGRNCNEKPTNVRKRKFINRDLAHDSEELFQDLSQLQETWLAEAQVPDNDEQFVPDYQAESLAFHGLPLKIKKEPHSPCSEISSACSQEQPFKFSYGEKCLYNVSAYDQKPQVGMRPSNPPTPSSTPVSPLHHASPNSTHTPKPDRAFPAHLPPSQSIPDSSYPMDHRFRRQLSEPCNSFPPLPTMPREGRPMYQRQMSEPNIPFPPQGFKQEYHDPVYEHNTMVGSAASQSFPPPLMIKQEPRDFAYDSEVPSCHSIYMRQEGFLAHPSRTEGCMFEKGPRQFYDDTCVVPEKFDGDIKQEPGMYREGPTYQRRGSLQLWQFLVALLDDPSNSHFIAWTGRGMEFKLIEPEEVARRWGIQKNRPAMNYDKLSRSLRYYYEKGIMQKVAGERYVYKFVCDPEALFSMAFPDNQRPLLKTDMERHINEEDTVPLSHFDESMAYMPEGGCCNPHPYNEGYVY
Sequence,binding signal [1],binding signal [2],binding signal [3],binding signal [4],binding signal [5],binding signal [6],binding signal [7],binding signal [8],binding signal [9],binding signal [10],binding signal [11],binding signal [12],binding signal [13],binding signal [14],binding signal [15],binding signal [16],binding signal [17]
CATTCA,"1.17 fold enrichment (6-mer frequency, TF over GST control)","1.14 fold enrichment (6-mer frequency, TF over GST control)","1.1 fold enrichment (6-mer frequency, TF over GST control)","1.17 fold enrichment (6-mer frequency, TF over GST control)","1.13 fold enrichment (6-mer frequency, TF over GST control)","1.05 fold enrichment (6-mer frequency, TF over GST control)","1.07 fold enrichment (6-mer frequency, TF over GST control)","1.12 fold enrichment (6-mer frequency, TF over GST control)","1.16 fold enrichment (6-mer frequency, TF over GST control)","1.01 fold enrichment (6-mer frequency, TF over GST control)","1.12 fold enrichment (6-mer frequency, TF over GST control)","1.01 fold enrichment (6-mer frequency, TF over GST control)","1.11 fold enrichment (6-mer frequency, TF over GST control)","1.09 fold enrichment (6-mer frequency, TF over GST control)","1.03 fold enrichment (6-mer frequency, TF over GST control)","1.06 fold enrichment (6-mer frequency, TF over GST control)","1.15 fold enrichment (6-mer frequency, TF over GST control)"
TGGACA,"1.06 fold enrichment (6-mer frequency, TF over GST control)","1.07 fold enrichment (6-mer frequency, TF over GST control)","1.11 fold enrichment (6-mer frequency, TF over GST control)","1.05 fold enrichment (6-mer frequency, TF over GST control)","1.15 fold enrichment (6-mer frequency, TF over GST control)","1.05 fold enrichment (6-mer frequency, TF over GST control)","1.03 fold enrichment (6-mer frequency, TF over GST control)","1.08 fold enrichment (6-mer frequency, TF over GST control)","1.07 fold enrichment (6-mer frequency, TF over GST control)","1.1 fold enrichment (6-mer frequency, TF over GST control)","1.08 fold enrichment (6-mer frequency, TF over GST control)","1.05 fold enrichment (6-mer frequency, TF over GST control)","1.13 fold enrichment (6-mer frequency, TF over GST control)","1.03 fold enrichment (6-mer frequency, TF over GST control)","1.03 fold enrichment (6-mer frequency, TF over GST control)","1.15 fold enrichment (6-mer frequency, TF over GST control)","1.03 fold enrichment (6-mer frequency, TF over GST control)"
GTCCCG,"1.29 fold enrichment (6-mer frequency, TF over GST control)","1.2 fold enrichment (6-mer frequency, TF over GST control)","1.21 fold enrichment (6-mer frequency, TF over GST control)","1.22 fold enrichment (6-mer frequency, TF over GST control)","1.24 fold enrichment (6-mer frequency, TF over GST control)","1.2 fold enrichment (6-mer frequency, TF over GST control)","1.21 fold enrichment (6-mer frequency, TF over GST control)","1.32 fold enrichment (6-mer frequency, TF over GST control)","1.26 fold enrichment (6-mer frequency, TF over GST control)","1.24 fold enrichment (6-mer frequency, TF over GST control)","1.19 fold enrichment (6-mer frequency, TF over GST control)","1.23 fold enrichment (6-mer frequency, TF over GST control)","1.17 fold enrichment (6-mer frequency, TF over GST control)","1.23 fold enrichment (6-mer frequency, TF over GST control)","1.06 fold enrichment (6-mer frequency, TF over GST control)","1.26 fold enrichment (6-mer frequency, TF over GST control)","1.27 fold enrichment (6-mer frequency, TF over GST control)"
